MCL1-BIM inh: MCL1-BIM-BH3 interaction inhibition (human); Q07820; GST-MCL1 / FITC-Bim-BH3 fluorescence polarization; inhibition, % at 10.9 µM; 320,000 tested, 0.68% active;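 active means inhibition above the mean inhibition of all tested compounds plus 3 SD, set per campaign, cut at about 40% in these data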;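 further: 0% = DMSO wells and 100% = unlabeled Bim-BH3 peptide control; higher means more loss of mP so more displacement of Bim peptide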
Bcl-xL primary: inhibitors of human Bcl-xL; Q07817; inhibition, % at 10.9 µM; 320,000 tested, 0.7% active; AID 2129; GST-Bcl-xL / FITC-Bim BH3 peptide fluorescence polarization;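 active means inhibition above the mean of all tested compounds plus 3 SD, cutoff set per campaign, cut at about 30% in these data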;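 further: 0% = DMSO wells and 100% = unlabeled Bim-BH3 peptide competitor; inhibitors lower millipolarization by displacing the labeled peptide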
eLon inh: E. coli protease La inhibition. purified E. coli Lon protease, fluorescence polarization. inhibition, % at 7.94 µM. 360,000 tested, 0.42% active; in the data active means inhibition above about 13%, passing the limit was not always enough;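 further: 0% = enzyme with probe and DMSO and 100% = no enzyme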
EBV gp42 block: EBV gp42 inhibition. AID 1085. inhibition, % (tested at 21.74 µM). Fluorescence polarization binding assay, mP read-out. Q1HVG2. 220,000 tested, 0.42% active; in the data active means inhibition above about 50%
MEX-5 binding: C. elegans MEX-5 TCR-2 RNA binding activity | Q9XUB2 | MEX-5/FITC-TCR2 RNA binding, fluorescence polarization; stronger effect = lower value | activity score (negative = inhibition of binding), % at 10 µM | 300,000 tested, 0.38% active;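 active means inhibition past about -25% in most replicates, and total fluorescence under double the plate's negative control median, limit read from the data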;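 further: 0% = DMSO and -100% = 5 µM competing unlabeled TCR2 RNA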
Target sequence (Q9XUB2 whole entry, looked up): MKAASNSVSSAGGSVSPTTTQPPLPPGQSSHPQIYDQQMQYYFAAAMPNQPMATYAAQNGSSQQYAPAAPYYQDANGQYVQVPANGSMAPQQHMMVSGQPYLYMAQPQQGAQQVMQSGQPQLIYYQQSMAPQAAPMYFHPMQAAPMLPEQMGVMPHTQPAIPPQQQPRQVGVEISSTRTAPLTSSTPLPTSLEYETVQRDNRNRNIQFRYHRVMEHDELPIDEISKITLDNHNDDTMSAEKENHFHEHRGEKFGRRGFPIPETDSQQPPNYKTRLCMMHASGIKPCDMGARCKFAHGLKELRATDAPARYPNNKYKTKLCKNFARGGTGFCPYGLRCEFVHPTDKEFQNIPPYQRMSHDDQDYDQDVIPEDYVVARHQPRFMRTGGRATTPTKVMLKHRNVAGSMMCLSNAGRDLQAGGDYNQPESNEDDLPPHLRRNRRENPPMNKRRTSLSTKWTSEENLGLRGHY
GLD-1 RNA inh: GLD-1-TGE RNA interaction inhibition (C. elegans); Q17339; purified GLD-1 + fluorescein TGE RNA, fluorescence polarization; AID 2280; inhibition, % at 5.96 µM; 320,000 tested, 0.44% active;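 active means percent inhibition above a per-plate cutoff, the plate mean of test compounds plus 3 SD, cut at about 30% in these data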;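 further: 0% = DMSO wells with GLD-1 and probe and 100% = wells lacking GLD-1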
GLD-1 TGE cf: GLD-1 TGE RNA interaction inhibition, confirmation; shares compounds with GLD-1 RNA inh; GLD-1/FL-TGE RNA fluorescence polarization, biochemical; inhibition, % at 5.96 µM; 550 tested, 10% active;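 active means average inhibition across triplicates above the hit cutoff set in the primary screen, cut at about 32% in these data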;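 further: 0% = GLD-1 with RNA probe and DMSO and 100% = wells lacking GLD-1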
Active calls of the source: *. Most compounds without a hit are left out; they make up all but 1.4% or so of the library.

Screening Cc1onc(-c2ccccc2)c1C(=O)OCC(=O)NC(C)c1ccc(Cl)cc1 (centres undefined) returned MCL1-BIM inh -13.9, Bcl-xL primary 0.6, eLon inh -9.2 and GLD-1 RNA inh 6.1.
For CC(C)C1=C2OC(N)=C(C#N)C(C#N)=C2C(C)CC1 (centres undefined) the results were MCL1-BIM inh 37.5, Bcl-xL primary 35.0*, eLon inh 7.0, MEX-5 binding -17.2, GLD-1 RNA inh 38.6* and GLD-1 TGE cf 15.1.
For O=C(/C=C/[C@H]1O[C@@H](n2cnc3c(NC(=O)c4ccccc4)ncnc32)[C@H](O)[C@@H]1O)NCC(c1ccccc1)c1ccccc1 the results were eLon inh -5.0.
Screening O=C(CN1C(=O)NC2(CCCCCC2)C1=O)NCCc1ccc(F)cc1 returned MCL1-BIM inh 3.9, Bcl-xL primary 0.4, eLon inh -9.8 and GLD-1 RNA inh 1.4.
For Cc1ccc(CN2C(=O)[C@H]3Cc4c([nH]c5ccccc45)C(C)(C)N3C2=O)cc1 the results were MCL1-BIM inh -2.9, Bcl-xL primary -2.0, eLon inh 6.6, MEX-5 binding -2.2 and GLD-1 RNA inh 1.7.
CCCCN(C(=O)Cc1cccc(F)c1)c1c(N)n(CCC)c(=O)[nH]c1=O was read as MCL1-BIM inh -7.6, Bcl-xL primary -11.0, eLon inh -5.3, EBV gp42 block -0.4, MEX-5 binding 1.7 and GLD-1 RNA inh -0.3.
COc1ccc(S(=O)(=O)C(C#N)c2nc3ccccc3nc2N2CCC(C)CC2)cc1 (centres undefined) was read as MCL1-BIM inh 46.8*, Bcl-xL primary 49.4*, MEX-5 binding -46.9*, GLD-1 RNA inh 42.3* and GLD-1 TGE cf 4.6.
For CS(=O)(=O)N(CCC(=O)O)Cc1ccccc1 the results were MCL1-BIM inh 5.0, Bcl-xL primary 4.6, eLon inh 0.0, EBV gp42 block -9.3, MEX-5 binding 1.0, GLD-1 RNA inh 37.0* and GLD-1 TGE cf -3.2.
Screening Cc1ccc(C(=O)NCCN(C)C)c(C)c1 returned MCL1-BIM inh 3.5, Bcl-xL primary 8.4, eLon inh -2.7, EBV gp42 block -2.1, MEX-5 binding 1.0 and GLD-1 RNA inh 5.3.
For Cc1oc(C(C)(C)C)c(CN2CCOCC2)c1C(=O)O the results were MCL1-BIM inh 0.1, Bcl-xL primary 4.2, eLon inh 4.3, EBV gp42 block -16.2, MEX-5 binding 0.0 and GLD-1 RNA inh 14.1.
For CC1CC(C)CN(C(=O)c2cccc(N3C(=O)c4ccccc4C3=O)c2)C1 (centres undefined) the results were MCL1-BIM inh 10.2, Bcl-xL primary -0.1, eLon inh -4.5 and GLD-1 RNA inh 4.3.
Screening O=C(Cc1ccc(S(=O)(=O)N2CCOCC2)s1)OCc1ccc(Cl)cc1 returned MCL1-BIM inh 3.2, Bcl-xL primary 0.7, eLon inh -14.6 and GLD-1 RNA inh -1.7.
`CCCn1c(C)cc(C(=O)CN2C(=O)c3cccc(N)c3C2=O)c1C` gave MCL1-BIM inh 25.2, Bcl-xL primary 27.5, eLon inh 15.7, EBV gp42 block 0.2, GLD-1 RNA inh 35.1* and GLD-1 TGE cf -0.7.
`O=C(CSc1nnc(Cc2cc(=O)[nH]c(=O)[nH]2)n1-c1ccc(Cl)cc1)NC1CCCC1` gave MCL1-BIM inh 26.9, Bcl-xL primary 17.8, eLon inh 10.3, EBV gp42 block 1.5, GLD-1 RNA inh 36.6* and GLD-1 TGE cf 18.3.
Screening Cc1cc2ccccc2n1CCNC(=O)C1CC1 returned MCL1-BIM inh 23.0, Bcl-xL primary 22.2, eLon inh 9.3, MEX-5 binding -1.2, GLD-1 RNA inh 34.5* and GLD-1 TGE cf 13.2.
O=C(NCC1CCCO1)c1cccc2c1C(=O)c1ccc(N3CCC(Cc4ccccc4)CC3)cc1S2(=O)=O (centres undefined) was read as eLon inh -185.1 and GLD-1 RNA inh 6.2.
`COc1ccc2nc3cc(Cl)ccc3c(Nc3cc(C(C)C)c(O)cc3C)c2c1` gave MCL1-BIM inh -4.3, Bcl-xL primary -4.4, eLon inh 11.4, EBV gp42 block 14.8, MEX-5 binding -0.7 and GLD-1 RNA inh 4.9.
`COc1ccc(C2C(C(C)=O)=C(C)N=c3s/c(=C\c4ccco4)c(=O)n32)c(OC)c1` (centres undefined) gave MCL1-BIM inh -5.2, Bcl-xL primary -2.7, eLon inh -2.7, EBV gp42 block -39.6, MEX-5 binding 1.0 and GLD-1 RNA inh -4.2.
For Cc1ccc(S(=O)(=O)N(C)Cc2ccc(C(=O)N/N=C3\CCCC(=O)C3)cc2)cc1 the results were MCL1-BIM inh 3.4, Bcl-xL primary 2.2, eLon inh 13.6, EBV gp42 block -18.9, MEX-5 binding -3.8, GLD-1 RNA inh 49.1* and GLD-1 TGE cf 2.8.
`O=C(NCC(O)CN1CCOCC1)c1ccc([N+](=O)[O-])cc1` (centres undefined) gave MCL1-BIM inh 2.9, Bcl-xL primary 5.3, eLon inh -8.1, EBV gp42 block -2.1, MEX-5 binding 0.8 and GLD-1 RNA inh 6.7.
COC(=O)CCN(c1ccccc1)S(=O)(=O)c1cc(-c2cc(C)no2)ccc1OC was read as MCL1-BIM inh 7.2, Bcl-xL primary 7.8, eLon inh 2.8, MEX-5 binding 1.2 and GLD-1 RNA inh -5.7.
For Cc1cc2cc(CNC(=O)c3ccc4c(c3)OCO4)ccc2n1C the results were MCL1-BIM inh 28.6, Bcl-xL primary 33.2*, eLon inh 25.0*, EBV gp42 block -0.6, MEX-5 binding -0.5, GLD-1 RNA inh 43.6* and GLD-1 TGE cf 6.3.
O=C1CCC/C(=N/NC(=O)c2ccc(CN3c4cccc5cccc(c45)S3(=O)=O)cc2)C1 was read as MCL1-BIM inh 8.3, Bcl-xL primary 10.9, eLon inh -2.1, EBV gp42 block 0.2, MEX-5 binding -1.0, GLD-1 RNA inh 40.3* and GLD-1 TGE cf 2.0.
`Cc1cc2n(n1)C(c1ccccc1)CC(c1ccc(Br)cc1)=N2` (centres undefined) gave MCL1-BIM inh 4.2, Bcl-xL primary 13.1, eLon inh 60.1*, EBV gp42 block 39.1, GLD-1 RNA inh 52.7* and GLD-1 TGE cf 15.9.
Screening COc1nnc(-c2ccc(C)c(S(=O)(=O)NCCO)c2)c2ccccc12 returned MCL1-BIM inh 30.2, Bcl-xL primary 39.3*, eLon inh -0.6, EBV gp42 block -7.2, MEX-5 binding 0.0, GLD-1 RNA inh 49.0* and GLD-1 TGE cf -1.4.
For CS(=O)(=O)Nc1ccc(C(=O)NCCSCc2c(F)cccc2Cl)cc1 the results were MCL1-BIM inh -2.0, Bcl-xL primary 2.2, eLon inh -3.8, EBV gp42 block -8.5, MEX-5 binding 1.7, GLD-1 RNA inh 37.1* and GLD-1 TGE cf -2.6.
Screening Cc1c(C(=O)Nc2cccc([N+](=O)[O-])c2)cnn1-c1ccccc1 returned MCL1-BIM inh 8.0, Bcl-xL primary 0.5, eLon inh -6.8, MEX-5 binding 0.9 and GLD-1 RNA inh -0.7.

Screening data from PubChem.
